Test results from PubChem BioAssay (Tox21).
Values joined by “and” are separate entries in the source; they are usually repeats but may differ in a detail not shown here. Equal values may be shown once. Inconclusive results are not listed. Some structures have more than one record in an assay (separate samples or runs), and their calls can disagree. Active and inactive are the calls of the source. Calls come from the whole dose curve; as a rule, active = well fitted inhibition curve with a large enough effect in the repeat runs; inconclusive = weak or mixed curves; inactive = no such curve, though single readings can be large or run the other way.

biological target: Cytochrome P450 2C19 (Homo sapiens) (UniProt P33261); experiment: Cytochrome P450 Family 2 Subfamily C Member 19 (CYP2C19) small molecule antagonists: luciferase reporter qHTS assay (AID 1671197); conditions: P450-Glo CYP2C19 enzyme, luciferin luminescence, 1 h; series mostly up to 115 µM; activity change, negative = inhibition: at the top concentration; note: nearly all actives have a fitted effect of over 65% in size
Outline: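 First, compounds are pinned into enzyme-substrate mix and held 10 min at room temperature. Second, NADPH regeneration solution is added and plates incubate 1 h at 37C. Third, detection reagent is added and luminescence read after 20 min.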
% is set by controls: 0 for no effect and ±100 for the full control effect; potency is the fitted concentration of half-maximal effect.

Chain of Cytochrome P450 2C19 (Homo sapiens) (P33261 whole entry, looked up): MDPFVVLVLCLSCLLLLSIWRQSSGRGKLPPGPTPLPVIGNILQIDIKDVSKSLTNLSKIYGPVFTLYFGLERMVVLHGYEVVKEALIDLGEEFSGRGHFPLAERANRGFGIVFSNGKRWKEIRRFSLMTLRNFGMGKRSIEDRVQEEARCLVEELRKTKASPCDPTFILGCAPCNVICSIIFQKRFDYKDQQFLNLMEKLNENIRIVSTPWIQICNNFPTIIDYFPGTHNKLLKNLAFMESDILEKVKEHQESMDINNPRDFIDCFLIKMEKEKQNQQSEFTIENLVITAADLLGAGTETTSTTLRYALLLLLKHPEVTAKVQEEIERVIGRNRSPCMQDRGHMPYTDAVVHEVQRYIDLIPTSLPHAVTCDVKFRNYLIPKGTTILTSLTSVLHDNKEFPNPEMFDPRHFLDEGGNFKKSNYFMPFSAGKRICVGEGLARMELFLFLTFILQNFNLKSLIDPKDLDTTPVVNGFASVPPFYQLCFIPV

SMILES	Potency
CCOP(=S)(OCC)Oc1cc(Cl)c(Br)cc1Cl	0.71 µM (active)
COP(=S)(Oc1cc(Cl)c(Br)cc1Cl)c1ccccc1 (stereo not given)	0.224 µM (active)
Clc1ccc(C2(Cn3cncn3)CC(Br)CO2)c(Cl)c1 (stereo not given)	0.177 µM (active)
CCOP(=S)(OCC)SCSCC	20 µM (active)
O=S1OC[C@@H]2[C@H](CO1)[C@]1(Cl)C(Cl)=C(Cl)[C@@]2(Cl)C1(Cl)Cl (stereo not given in full)	7.96 µM (active)
COc1c(C(C)(C)C)cc([N+](=O)[O-])c(C)c1[N+](=O)[O-]	28.1 µM (active)
O=C1C(=O)c2cccc3cccc1c23	39.9 µM (active)
CCOC(=O)[C@]1(c2ccccc2)Oc2ccccc2[C@@H]1N	35.6 µM (active)
COP(=S)(OC)Oc1cc(Cl)c(I)cc1Cl	2.24 µM (active)
CCOP(=S)(Oc1ccc([N+](=O)[O-])cc1)c1ccccc1 (stereo not given)	0.159 µM (active)
CCOP(=O)(OCC)Oc1ccc([N+](=O)[O-])cc1	1.61 µM (active) and 1.78 µM (active)
CCC(C)(NC(=O)c1cc(Cl)c(C)c(Cl)c1)C(=O)CCl (stereo not given)	25.3 µM (active)
C#CCOC(C(=O)OCCN(C)C)(c1ccccc1)c1ccccc1	1.95 µM (active)
CCC(COC(=O)c1cc(OC)c(OC)c(OC)c1)(c1ccccc1)N(C)C (stereo not given)	24.5 µM (active)
CCOP(=O)(OCC)O/C(=C/Cl)c1ccc(Cl)cc1Cl	1.12 µM (active)
CN(N=O)c1ccc([N+](=O)[O-])cc1	35.6 µM (active)
CC(C)N(C(=O)COc1nnc(C(F)(F)F)s1)c1ccc(F)cc1	1 µM (active)
CCn1cc[n+](C)c1	inactive and 40.3 µM (active) and 79.5 µM (active)
CCCCc1c(C)nc(NCC)nc1OS(=O)(=O)N(C)C	79.6 µM (active)
Nc1nc(=S)[nH][nH]1	25.2 µM (active)

biological target: Cytochrome P450 2C9 (Homo sapiens) (UniProt P11712); experiment: Cytochrome P450 Family 2 Subfamily C Member 9 (CYP2C9) small molecule antagonists: luciferase reporter qHTS assay (AID 1671198); conditions: P450-Glo CYP2C9 enzyme assay, luciferin luminescence; series mostly up to 115 µM; activity change, negative = inhibition: at the top concentration; note: nearly all actives have a fitted effect of over 50% in size
Outline: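 P450-Glo proluciferin substrate with CYP2C9 enzyme; 10 min RT preincubation, then NADPH regeneration 1 h at 37C; luciferin detection reagent 20 min RT, luminescence in relative luminescence units.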

Chain of Cytochrome P450 2C9 (Homo sapiens) (P11712 whole entry, looked up): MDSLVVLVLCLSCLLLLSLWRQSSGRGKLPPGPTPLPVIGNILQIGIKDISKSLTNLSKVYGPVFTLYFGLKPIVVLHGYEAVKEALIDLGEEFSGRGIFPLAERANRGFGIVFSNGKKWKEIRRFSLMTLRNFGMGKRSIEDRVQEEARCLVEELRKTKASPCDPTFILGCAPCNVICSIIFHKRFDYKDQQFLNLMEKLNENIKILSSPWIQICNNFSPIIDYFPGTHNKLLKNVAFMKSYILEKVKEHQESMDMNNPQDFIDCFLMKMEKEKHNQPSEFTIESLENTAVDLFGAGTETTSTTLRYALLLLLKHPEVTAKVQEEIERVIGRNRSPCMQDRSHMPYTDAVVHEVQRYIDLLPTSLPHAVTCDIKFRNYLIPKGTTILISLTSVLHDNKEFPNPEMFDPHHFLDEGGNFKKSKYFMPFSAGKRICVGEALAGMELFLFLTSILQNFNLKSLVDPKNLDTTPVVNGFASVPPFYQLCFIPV

SMILES	Potency	activity change, negative = inhibition
CCOP(=S)(OCC)Oc1cc(Cl)c(Br)cc1Cl	2 µM (active)	–
Cc1cc(=O)[nH]o1	110 µM (active)	–
COP(=S)(Oc1cc(Cl)c(Br)cc1Cl)c1ccccc1 (stereo not given)	0.796 µM (active)	–
Clc1ccc(C2(Cn3cncn3)CC(Br)CO2)c(Cl)c1 (stereo not given)	5 µM (active)	–
CCOP(=S)(OCC)SCSCC	35.6 µM (active)	–
O=S1OC[C@@H]2[C@H](CO1)[C@]1(Cl)C(Cl)=C(Cl)[C@@]2(Cl)C1(Cl)Cl (stereo not given in full)	39.9 µM (active)	–
CCOC(=O)C(Cl)C(C)=O (stereo not given)	–	-15.5% (inactive)
CN1C[C@H](CNC(=O)OCc2ccccc2)C[C@@H]2c3cccc4c3c(cn4C)C[C@H]21	–	-4.22% [at 53 µM] (inactive)
CCCN(CCC)c1c([N+](=O)[O-])cc(S(C)(=O)=O)cc1[N+](=O)[O-]	28.3 µM (active)	–
COP(=S)(OC)Oc1cc(Cl)c(I)cc1Cl	3.99 µM (active)	–
CCOP(=S)(Oc1ccc([N+](=O)[O-])cc1)c1ccccc1 (stereo not given)	0.564 µM (active)	–
CCOP(=O)(OCC)Oc1ccc([N+](=O)[O-])cc1	64 µM (active)	–
CCC(C)(NC(=O)c1cc(Cl)c(C)c(Cl)c1)C(=O)CCl (stereo not given)	35.8 µM (active)	–
C#CCOC(C(=O)OCCN(C)C)(c1ccccc1)c1ccccc1	2.19 µM (active)	–
ClCc1ccccc1	–	1.11% (inactive)
CCC(COC(=O)c1cc(OC)c(OC)c(OC)c1)(c1ccccc1)N(C)C (stereo not given)	15.5 µM (active)	–
CCOP(=O)(OCC)O/C(=C/Cl)c1ccc(Cl)cc1Cl	28.3 µM (active)	–
CC(C)N(C(=O)COc1nnc(C(F)(F)F)s1)c1ccc(F)cc1	35.6 µM (active)	–
O=[N+]([O-])c1ccccc1CCl	–	-17.1% (inactive)
ClP(Cl)(Cl)(Cl)Cl	–	-0.23% (inactive)
CCn1cc[n+](C)c1	inactive and 32 µM (active)	–
CCCCc1c(C)nc(NCC)nc1OS(=O)(=O)N(C)C	31.7 µM (active)	–
Nc1nc(=S)[nH][nH]1	31.7 µM (active)	–
Brc1ccccc1	–	-6.5% (inactive)

biological target: Cytochrome P450 1A2 (Homo sapiens) (UniProt P05177); experiment: Cytochrome P450 Family 1 Subfamily A Member 2 (CYP1A2) small molecule antagonists: luciferase reporter qHTS assay (AID 1671199); conditions: P450-Glo CYP1A2 enzyme, luciferin luminescence, 1 h; series mostly up to 115 µM; activity change, negative = inhibition: at the top concentration; note: nearly all actives have a fitted effect of over 50% in size
Outline: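 Human CYP1A2 activity measured with a P450-Glo proluciferin substrate; compounds in DMSO preincubated 10 min at room temperature with enzyme-substrate mix, then NADPH regeneration system added for 1 h. Luciferin detection reagent, 20 min, luminescence read.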

Chain of Cytochrome P450 1A2 (Homo sapiens) (P05177 whole entry, looked up): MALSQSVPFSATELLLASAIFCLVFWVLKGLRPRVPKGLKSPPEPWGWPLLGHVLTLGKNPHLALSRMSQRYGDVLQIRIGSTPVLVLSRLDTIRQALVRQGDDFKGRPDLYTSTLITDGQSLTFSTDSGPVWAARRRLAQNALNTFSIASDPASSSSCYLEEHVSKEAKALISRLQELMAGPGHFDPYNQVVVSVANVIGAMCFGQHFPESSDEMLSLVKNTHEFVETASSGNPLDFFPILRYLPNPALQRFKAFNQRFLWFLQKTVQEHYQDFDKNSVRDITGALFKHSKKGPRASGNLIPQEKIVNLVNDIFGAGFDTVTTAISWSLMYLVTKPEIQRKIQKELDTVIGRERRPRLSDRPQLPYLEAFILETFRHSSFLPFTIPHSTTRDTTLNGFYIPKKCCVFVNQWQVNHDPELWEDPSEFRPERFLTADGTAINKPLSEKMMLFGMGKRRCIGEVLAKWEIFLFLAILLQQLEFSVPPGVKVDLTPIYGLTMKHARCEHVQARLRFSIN

SMILES	Potency	activity change, negative = inhibition
CCOP(=S)(OCC)Oc1cc(Cl)c(Br)cc1Cl	3.56 µM (active)	–
Cc1cc(=O)[nH]o1	–	-21.6% (inactive)
COP(=S)(Oc1cc(Cl)c(Br)cc1Cl)c1ccccc1 (stereo not given)	15.9 µM (active)	–
Clc1ccc(C2(Cn3cncn3)CC(Br)CO2)c(Cl)c1 (stereo not given)	31.5 µM (active)	–
CCOP(=S)(OCC)SCSCC	22.4 µM (active)	–
O=S1OC[C@@H]2[C@H](CO1)[C@]1(Cl)C(Cl)=C(Cl)[C@@]2(Cl)C1(Cl)Cl (stereo not given in full)	35.6 µM (active)	–
COc1c(C(C)(C)C)cc([N+](=O)[O-])c(C)c1[N+](=O)[O-]	1.77 µM (active)	–
O=C1C(=O)c2cccc3cccc1c23	8.93 µM (active)	–
CCOC(=O)[C@]1(c2ccccc2)Oc2ccccc2[C@@H]1N	63.3 µM (active)	–
CCOC(=O)C(Cl)C(C)=O (stereo not given)	–	-20.2% (inactive)
CN1C[C@H](CNC(=O)OCc2ccccc2)C[C@@H]2c3cccc4c3c(cn4C)C[C@H]21	–	-14.8% [at 53 µM] (inactive)
O=C(N[C@H](c1ccccc1)[C@@H]1CN2CCC1CC2)c1c(Cl)ccc(C(F)(F)F)c1Cl	–	-6.7% (inactive)
CCCN(CCC)c1c([N+](=O)[O-])cc(S(C)(=O)=O)cc1[N+](=O)[O-]	–	-16.5% (inactive)
COP(=S)(OC)Oc1cc(Cl)c(I)cc1Cl	12.6 µM (active)	–
CCOP(=S)(Oc1ccc([N+](=O)[O-])cc1)c1ccccc1 (stereo not given)	5.64 µM (active)	–
CCOP(=O)(OCC)Oc1ccc([N+](=O)[O-])cc1	32.1 µM (active) and 31.7 µM (active)	–
CCC(C)(NC(=O)c1cc(Cl)c(C)c(Cl)c1)C(=O)CCl (stereo not given)	2.26 µM (active)	–
C#CCOC(C(=O)OCCN(C)C)(c1ccccc1)c1ccccc1	–	-6.97% [at 53 µM] (inactive)
ClCc1ccccc1	–	-4.94% (inactive)
CCC(COC(=O)c1cc(OC)c(OC)c(OC)c1)(c1ccccc1)N(C)C (stereo not given)	–	-7.41% [at 53 µM] (inactive)
CCOP(=O)(OCC)O/C(=C/Cl)c1ccc(Cl)cc1Cl	6.33 µM (active)	–
CN(N=O)c1ccc([N+](=O)[O-])cc1	6.33 µM (active)	–
CC(C)N(C(=O)COc1nnc(C(F)(F)F)s1)c1ccc(F)cc1	39.9 µM (active)	–
ClP(Cl)(Cl)(Cl)Cl	–	-4.42% (inactive)
CCn1cc[n+](C)c1	35.5 µM (active) and inactive and 39 µM (active)	–
CCCCc1c(C)nc(NCC)nc1OS(=O)(=O)N(C)C	12.6 µM (active)	–
